# Assay results as given in PubChem BioAssay (Tox21).
# Activity calls are given as the source filed them. Calls follow the shape of the full dose curve.
# Molecular target: Estrogen receptor (Homo sapiens) (UniProt P03372)
# Assay: qHTS assay to identify small molecule agonists of the estrogen receptor alpha (ER-alpha) signaling pathway in the presence of an antagonist (AID 1259383); also: nearly all actives have a fitted effect of over 15% in size; as to activation: top concentration of the series differs between compounds
# Conditions: VM7Luc4E2 cells, ERE-luciferase, +ICI-182,780, 22 h; series mostly up to 92.4 µM; activation: at the top concentration
# From the text: National Center for Advancing Translational Sciences [NCATS] NIH Chemical Genomics Center [NCGC] U.S. Environmental Protection Agency [EPA] National Institutes of Environmental Health Sciences [NIEHS] National Toxicology Program [NTP] Assay overview: Estrogen receptor (ER), a member of nuclear hormone receptor plays an important role in development, metabolic homeostasis and reproduction. Two subtypes of ER, ER-alpha and ER-beta, have similar expression patterns with some uniqueness in both types. Endocrine disrupting chemicals (EDCs) and their interactions with steroid hormone receptors like ER causes disruption of normal endocrine function. Therefore, it is important to understand the effect of environmental chemicals in ER signaling pathway. For identifying ER agonists, VM7Luc4E2 cell line has been used in the current assay. VM7Luc4E2 cell line (provided by Denison MS, University of California) endogenously expresses full-length ER-alpha and is stably transfected with a plasmid containing four estrogen responsive elements (ERE) upstream of a luciferase reporter gene. This current screening for measuring luciferase reporter gene activity using VM7Luc4E2 cells against Tox21 10K library collection is a confirmation study on agonist mode screening in presence of ER-antagonist (ICI-182,780) at 10.0nM final concentration.
# Assay Protocol Summary: VM7Luc4E2 cells were cultured in phenol red free assay medium containing 10% charcoal stripped FBS for 5 days prior to the assay. The cells were dispensed at 4,000 cells in 4uL of assay medium per well into white wall/solid-bottom 1536-well plates (Corning Life Sciences, Corning, NY) using a Multidrop Combi (Thermo Fisher Scientific Inc., Waltham, MA) dispenser. After the assay plates were incubated at 37C and 5% CO2 for 24hr, 1uL of 10.0nM (final concentration) ICI-182,780 or assay buffer was added using two separate tips of Flying Reagent Dispenser (FRD, Aurora Discovery, San Diego, CA). Then 23nL of compounds dissolved in DMSO at 15 concentrations and positive controls or DMSO only was transferred to the assay plates by a Pintool station (Wako, San Diego, CA). The assay plates were incubated at 37C and 5% CO2 for 22hr. For luciferase read, 4uL/well ONE-Glo reagent (Promega Corporation, Madison, WI) was added to each well using FRD and after 30min incubation at room temperature, luminescence signal was measured on ViewLux plate reader (PerkinElmer, Shelton, CT).
# % is scaled to controls: 0 for no effect and ±100 for the full control effect; potency is read from the fitted curve at half-maximal effect.
# Chain of Estrogen receptor (Homo sapiens) (P03372 whole entry, looked up): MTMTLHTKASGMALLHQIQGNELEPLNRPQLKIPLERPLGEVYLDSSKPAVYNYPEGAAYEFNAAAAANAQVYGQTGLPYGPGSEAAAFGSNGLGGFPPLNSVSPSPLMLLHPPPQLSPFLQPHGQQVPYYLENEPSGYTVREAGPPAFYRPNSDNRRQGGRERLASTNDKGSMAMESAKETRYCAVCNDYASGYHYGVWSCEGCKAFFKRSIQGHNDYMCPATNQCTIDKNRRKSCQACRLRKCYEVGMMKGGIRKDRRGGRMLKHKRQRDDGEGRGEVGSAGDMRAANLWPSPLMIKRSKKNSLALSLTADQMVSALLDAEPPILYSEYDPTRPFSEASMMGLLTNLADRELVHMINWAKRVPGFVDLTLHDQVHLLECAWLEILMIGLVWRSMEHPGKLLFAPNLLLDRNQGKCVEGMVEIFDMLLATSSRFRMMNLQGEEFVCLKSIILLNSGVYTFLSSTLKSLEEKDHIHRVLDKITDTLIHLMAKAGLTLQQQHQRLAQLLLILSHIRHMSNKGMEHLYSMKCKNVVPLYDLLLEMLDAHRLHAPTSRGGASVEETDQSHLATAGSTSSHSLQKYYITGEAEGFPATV
Compound,activation,Potency
CCC(C)(C)c1ccc(CC(C)CN2C[C@@H](C)O[C@@H](C)C2)cc1 (stereo not given in full),-0.0971% [at 42.5 µM] (inactive),
CSc1nnc(C(C)(C)C)c(=O)[nH]1,0.0631% (inactive),
CCOC(=O)[C@H](O)[C@@H](O)C(=O)OCC,-0.321% (inactive),
O=C1OC(=O)c2cc(-c3ccc4c(c3)C(=O)OC4=O)ccc21,-0.755% (inactive),
C=C(C)CCO,-0.635% (inactive),
CC(=O)CC(N)=O,-0.0744% (inactive),
CCN(CC)c1ccc(N=Nc2ccccc2)cc1,,193 nM (active)
O=c1cc[nH]cc1,1.32% (inactive),
CCCOC(=O)c1ccc(O)cc1,,47500 nM (active)
C/C(=C\c1ccc(C(=O)O)cc1)c1ccc2c(c1)C(C)(C)CCC2(C)C,-5.11% [at 42.5 µM] (inactive),
CCOC(=O)[C@H](C)O,-0.0141% (inactive),
C=CCc1cc(S(=O)(=O)c2ccc(O)c(CC=C)c2)ccc1O,-1.37% (inactive),
O=C1OCc2ccccc21,1.19% (inactive),
CC/C=C(\C)C=O,-0.0758% (inactive),
C/C=C/C(=O)OCC(C)C,-0.0047% (inactive),
Cc1ccc(C2OC[C@@H]3OC(c4ccc(C)cc4)O[C@H]([C@H](O)CO)[C@@H]3O2)cc1 (stereo not given in full),-0.0535% (inactive),
CCCCCCCCc1ccc(Nc2ccc(CCCCCCCC)cc2)cc1,-1.03% [at 42.5 µM] (inactive),
CC(C)c1ccc2sc3ccccc3c(=O)c2c1,,1370 nM (active)
C=Cc1ccc(O)c(OC)c1,0.12% (inactive),
CC1(C)[C@H](C(=O)OCc2cccc(Oc3ccccc3)c2)[C@@H]1C=C(Cl)Cl,0.291% (inactive),

Compound,activation,Potency
C=C1CC[C@H]2O[C@]2(C)CC[C@@H]2[C@@H]1CC2(C)C,0.183% (inactive),
C=C[Si](C)(C)Cl,-1.47% [at 8.39 µM] (inactive),
C=CC(C)(C)O,-0.0842% (inactive),
CCNc1nc(NC(C)(C)C)nc(OC)n1,1.44% (inactive),
CC/C=C\C/C=C\C/C=C\CCCCCCCC(=O)OC,-0.598% (inactive),
O=C1OC(O)C(C(Cl)Cl)=C1Cl (stereo not given),0.48% (inactive),
CCCCNc1ccc(NCCCC)c2c1C(=O)c1ccccc1C2=O,-0.833% [at 19 µM] (inactive),
[Cl][Dy]([Cl])[Cl],-0.928% (inactive),
c1ccc2occc2c1,-2.37% (inactive),
CC(C)(c1ccc(Oc2ccc(N)cc2)cc1)c1ccc(Oc2ccc(N)cc2)cc1,-12.7% (inactive),
Nc1cccnc1N,0.104% (inactive),
CCCC(=O)c1cc(O)c(O)cc1O,-2.77% (inactive),
CN(C[C@@H](CC[N+]12CCC(C3CCCCC3)(CC1)CC2)c1ccc(Cl)c(Cl)c1)C(=O)c1cc(C(F)(F)F)cc(C(F)(F)F)c1,-7.47% (inactive),
CCCCCCCCSCc1cc(C)c(O)c(CSCCCCCCCC)c1,0.0096% (inactive),
CCc1cccc(C)c1N(C(=O)CS(=O)(=O)O)C(C)COC (stereo not given),-1.7% (inactive),
CCCCCCCCOC(=O)c1cc(O)c(O)c(O)c1,-6.05% (inactive),
Cc1cc(F)ccc1-c1cc(N2CC[C@@H](O)[C@H]2CO)ncc1N(C)C(=O)C(C)(C)c1cc(C(F)(F)F)cc(C(F)(F)F)c1,-1.49% (inactive),
CCC1(C)C(=O)N(Cl)C(=O)N1Cl (stereo not given),0.278% (inactive),
CC1=CC[C@@H](C(C)(C)O)CC1,0.693% (inactive),
Cc1ccc(C=O)cc1,0.661% [at 42.5 µM] (inactive),
